PubChem BioAssay AID504832 (National Center for Advancing Translational Sciences (NCATS), 2011)
The whole screen tested about 310,000 compounds, of which about 18,000 (5.8%) were called active. Inconclusive results (about 22%) are left out. Only a selection was taken, and actives are over-represented in it overall. Values without a mark were called inactive. The call rests on the fitted dose curve; in most records, active means well fitted inhibition curve with a large enough effect; inconclusive means small, poorly fitted or top-dose-only effect, or another doubt; inactive means no such curve, though single readings can be large or run the other way.

Test: Primary qHTS for delayed death inhibitors of the malarial parasite plastid, 48 hour incubation
Conditions: P. falciparum luciferase growth in erythrocytes; series mostly up to 28.7 µM; activity change, negative = inhibition: at the top concentration
Summary of the method: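 Firefly luciferase activity from engineered P. falciparum reports growth; inhibitors lower the luminescent signal. Cultures contained 2% hematocrit erythrocytes at 0.1% final parasitemia.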
On the % scale 0 is the no-effect control and ±100 the full control effect; potency means the concentration at half of the fitted maximal effect.

SMILES | activity change, negative = inhibition | Potency
CN(C(=O)CCNC(=O)Cn1ccc2ccccc2c1=O)c1ccc(Br)cc1 | 23.2% | 
COc1cc2ccccc2cc1C(=O)Nc1ccncc1 | 35.6% | 
CC(=O)c1cccc(OCc2cc(C(=O)NC(C)Cc3cccnc3)no2)c1 (stereo unspecified) | 0% | 
CC(NC(=O)c1ccccc1F)c1cccc2ccccc12 (stereo unspecified) |  | inactive
Cc1cc(C(=O)CCC(=O)NNC(=O)c2ccccc2O)c(C)s1 | 0% | 
Cc1cccc(OC(C)C(=O)N2CCc3ccccc3C2)c1 (stereo unspecified) | 0.0639% | 
COC(=O)c1ccc2c(C(C)(C)O)c(C(C)(C)O)[nH]c2c1 | 24.6% | 
Cc1ccc(-c2noc(-c3ccccc3C(=O)NCC3CCCO3)n2)cc1 (stereo unspecified) | 55.2% | 
COC(=O)c1ccc(NC(=O)CSc2nc(N)c(NC(=O)c3ccc(Br)o3)c(=O)[nH]2)cc1 | 3.29% | 
COC(=O)c1ccc([C@@H](O)[C@H](C)C(=O)CC(=O)OC(C)(C)C)cc1 | -15% | 
Cc1ccc(NC(=O)C(C)OC(=O)Cc2c[nH]c3ccccc23)cc1S(=O)(=O)N1CCOCC1 (stereo unspecified) |  | 5.22 µM (active)
O=C(COc1coc(CN2CCN(c3ccccc3)CC2)cc1=O)N1CCc2ccccc21 | -2.8% | 
CC(C)Oc1ccc(C(=O)NCC(=O)Nc2ccc3c(c2)CCC3)cc1 | 35% | 
CCCc1nc(SCC(=O)N2CCCC2)c2c(=O)n(C)c(=O)n(C)c2n1 | 12.7% | 
N#CCc1ccc(NC(=O)c2ccccc2C(=O)Nc2ccc(CC#N)cc2)cc1 | 20.5% | 
O=C(Cc1ccccc1)Nc1ccc(C(=O)Nc2ccccc2C(=O)O)cc1 | -11.1% | 
CN(C)c1cccc(C(=O)N2CCC(n3nccc3NC(=O)C3CCOC3)CC2)c1 (stereo unspecified) | -2.94% | 
O=C(NCCCn1ccnc1)Nc1ccc(Cl)cc1Cl | -10.3% | 
COc1ccc(CN(C(=O)CSc2nnc(-c3ccc(OC)c(OC)c3)o2)c2ccc(F)cc2)cc1 |  | 9.28 µM (active)
COc1cc(/C=N/NC(=O)CNC(=O)c2ccncc2)ccc1OC(C)=O | 28.7% | 
OC(CNCc1ccc(Cl)c(Cl)c1)c1ccccc1 (stereo unspecified) |  | 5.86 µM (active)
O=C(Nc1ccc(Sc2ccc(Br)cc2)cc1)c1ccco1 |  | 2.33 µM (active)
O=C(Nc1ccccc1)N1CCC(C(=O)N2CCN(Cc3ccccc3)CC2)CC1 | -15.4% | 
COc1ccc(C(=O)NCC(=O)N/N=C/c2cccnc2)cc1 | 20.6% | 
CCN1CCN(C2CCCCC2NS(=O)(=O)c2ccc(Cl)cc2)CC1 (stereo unspecified) | 3.88% | 
CCOC(=O)N1CCN(Cc2nc3cc(NC(C)=O)ccc3n2C)CC1 | 19.6% | 

SMILES | activity change, negative = inhibition | Potency
COc1cccc2[nH]c(C(=O)NCCc3ccccc3)cc12 | 108% | 
CCOC(=O)C1=C(N)N(c2ccc(C)cc2)C2=C(C(=O)CCC2)C1c1cccs1 (stereo unspecified) |  | 9.28 µM (active)
CC(=O)Nc1ccc(CN2CCC(Oc3ccc(C(=O)N4CCCC4)cc3)CC2)cc1 | 50.1% | 
Cc1nc(NC(=O)c2ccc3c(c2)OCCO3)ccc1Br | 324% | 
CC(=O)N1CCC(C(=O)OCc2ccc(Cl)cc2)(c2ccccc2)CC1 | -21.9% | 
O=C(Nc1ccccc1)C1CCN(C(=O)c2ccc(Br)cc2)CC1 | -23.3% | 
O=C(CN1C(=O)NC2(CCCC2)C1=O)OCCOc1ccc(F)cc1 | 80.6% | 
Cn1c(=O)n(C)c2cc(S(=O)(=O)N3CCCc4ccccc43)ccc21 | -12.1% | 
O=C(Nc1ccccc1C(F)(F)F)N1CCCC1c1cccnc1 (stereo unspecified) | 11% | 
O=C(c1ccco1)N1CCN(C(=S)Nc2cc(F)cc(F)c2)CC1 | 0.0313% | 
O=CN1CCN(C(=O)c2ccc(Br)o2)CC1 | 4.43% | 
Cc1ccc(C)c(NC(=O)CN(C)C(=O)c2ccc3ncsc3c2)c1 | -3.05% | 
CC1(C)CC(=O)C=C(c2ccc(Cl)c(C(F)(F)F)c2)C1 |  | 5.86 µM (active)
CC(C)(C)C(=O)Nc1ccc(-c2cn3cccnc3n2)cc1 | 64.1% | 
NC(=O)c1oc2ccccc2c1NC(=O)Cc1ccccc1 | -26.8% | 
O=C(NCCN1C(=O)S/C(=C\c2cccnc2)C1=O)c1cccc(OC(F)F)c1 | -29.2% | 
CCN(CC)S(=O)(=O)c1ccc(N2CCOCC2)c(NC(=O)C(C)Oc2ccc(F)cc2)c1 (stereo unspecified) |  | 4.65 µM (active)
COc1cc(C(=O)NNC(=O)c2ccc(S(=O)(=O)N3CCCCC3)cc2)cc(OC)c1OC | 1.28% | 
O=C(CN1CCCCCC1)Nc1ccc(Cl)cc1F | 25.3% | 
CCOC(=O)C(C)n1cnc2c(nnn2-c2ccc(F)cc2)c1=O (stereo unspecified) | 56.3% | 
COCC(=O)Nc1c(C(=O)N2CCCC2)oc2ccccc12 | 26.7% | 
O=C1CC(NNc2ccccc2)C(=O)N1c1cccc(Cl)c1 (stereo unspecified) | 18.9% | 
Cc1ccc2c(c1)N(CC(=O)NCCCN1CCCCC1)C(=O)c1cccnc1O2 | 5.21% | 
CCc1nccn1CCC(=O)N1CCCC(N2CCN(c3ccccc3F)CC2)C1 (stereo unspecified) | -21.7% | 
Cc1cccc(N(C(=O)c2ccc(CN3CCOCC3)o2)C(C(=O)NC2CCCCC2)c2ccc(F)cc2)c1 (stereo unspecified) | 7.73% | 
CCCSc1nc2c(c(=O)[nH]c(=O)n2C)n1CCc1ccccc1 | 5.19% | 

SMILES | activity change, negative = inhibition | Potency
CC1(C)Cc2c(sc(NC(=O)C(=O)N3CCOCC3)c2C#N)CO1 | 4.9% | 
Cc1nn(Cc2ccccc2)c(C)c1C(=O)NCCN1C(=O)S/C(=C\c2ccc(F)cc2)C1=O | 12.8% | 
O=C(Nc1ccc(S(=O)(=O)NCC2CCCO2)cc1)c1ccc(F)cc1 (stereo unspecified) | -4.09% | 
COc1ccc(-c2ocnc2C(=O)Nc2ccc3c(c2)CCC3)cc1 | 16.9% | 
COc1ccc(-c2noc(CNC(=O)C(C)Oc3ccccc3)n2)cc1 (stereo unspecified) | -23% | 
O=S(=O)(c1ccc2c(c1)OCCO2)N1CCc2ccccc21 | -4.28% | 
O=S(=O)(NC1CCCCC1N1CCCCC1)c1ccc(Cl)cc1 (stereo unspecified) | 16.4% | 
Cc1nc(C)c(-c2nnc(-c3cccc(S(=O)(=O)N(C)C)c3)o2)cc1C(=O)NN | 7.9% | 
Cc1ccc(Cn2c(=N)c(S(=O)(=O)c3ccc(C)cc3)cc3c(=O)n4ccccc4nc32)cc1 | -12.6% | 
CCCS(=O)(=O)N1CCN=C1SCc1cccc(F)c1 | -6.09% | 
COc1ccccc1OC(C)C(=O)Nc1ccc(S(=O)(=O)Nc2nccs2)cc1 (stereo unspecified) | -1.18% | 
CC(=O)Nc1ccc(C(=O)N(C2=NC(C)CS2)c2ccc(Cl)cc2)cc1 (stereo unspecified) | 9.6% | 
O=S(=O)(c1cccc(Cn2nnc(-c3ccc(F)cc3)n2)c1)N1CCOCC1 | 0.852% | 
O=C(Nc1nc2ccc([N+](=O)[O-])cc2s1)c1ccncc1 | -30.6% | 
CC(C)(C)c1ccccc1NC(=O)CN1C(=O)NC2(CCCC2)C1=O | -0.115% | 
COc1ccc(N2CCN(C(=O)c3ccc(N4CCCCS4(=O)=O)cc3)CC2)cc1 | -9.38% | 
CCc1ccc(Oc2coc3cc(O)ccc3c2=O)cc1 | 62.3% | 
COc1ccc(-c2c3c(=O)n(C)c(=O)n(C)c3cn2NC(C)=O)cc1 | -2.03% | 
CCN(c1ccc2c(c1)OCO2)S(=O)(=O)c1cc(Br)cc2c1N(C(=O)C1CC1)CC2 |  | 1.47 µM (active)
COc1cc2cc(C(=O)N/N=C/c3cccc(OC)c3OC)[nH]c2cc1OC | -25.8% | 
O=C1Nc2cc(C(=O)N3CCN(c4ccc(F)cc4)CC3)ccc2NC1CSCc1cccc(F)c1 (stereo unspecified) | -9.63% | 
CC(C)(C)c1ccc(Cn2nnc3c(=O)[nH]c(C4CCCN(C(=O)c5ccco5)C4)nc32)cc1 (stereo unspecified) |  | 0.828 µM (active)
CC(CNc1ccc([N+](=O)[O-])c2cccnc12)Nc1c([N+](=O)[O-])cc(C(F)(F)F)cc1[N+](=O)[O-] (stereo unspecified) |  | 10.4 µM (active)
O=C(O)c1ccc(OCC2CCCO2)cc1 (stereo unspecified) | 10% | 
COc1ccc(C(=O)COC(=O)CNC(=O)c2cccs2)cc1Br | 12.2% | 
O=C(CSCc1ccccc1)N1CCc2ccccc21 | 169% | 

SMILES | activity change, negative = inhibition | Potency
CC(=O)c1ccc(-n2nnnc2SCC(=O)N2CCN(C(=O)c3ccco3)CC2)cc1 | -23.9% | 
C/C(=N\NC(N)=S)c1cccnc1 | 10.2% | 
NS(=O)(=O)c1ccc(CNC(=O)c2cccc(S(=O)(=O)N3CCc4ccccc43)c2)cc1 |  | 14.7 µM (active)
COC(=O)c1cnc(Nc2cc(C)ccc2OC)c2ccccc12 |  | 10.4 µM (active)
COc1ccccc1C(=O)NCCC(=O)NN1C(=O)NC2(CCCCC2)C1=O | 4.51% | 
CC(=O)c1cccc(NC(=O)CN2C(=O)c3cccnc3Oc3ccc(Cl)cc32)c1 |  | 13.1 µM (active)
COc1cccc(CN(C)CC(O)COC(c2ccccc2)c2ccccc2C)c1 (stereo unspecified) |  | 8.28 µM (active)
Cc1ccc(Cc2cnc(NC(=O)/C(C#N)=C/c3ccc(-c4cccc([N+](=O)[O-])c4)o3)s2)cc1 | 31.9% | 
CN(C)c1cc[n+](Cc2ccccc2)cc1 |  | 0.928 µM (active)
CCOC(=O)c1cnc(-c2ccccc2)nc1Oc1ccc(C)cc1 |  | 3.29 µM (active)
C=CCOc1cccc(C2NC(=O)c3ccccc3O2)c1 (stereo unspecified) | 0.379% | 
CC(=O)Nc1ccc(NC(=O)C(C)OC(=O)C2CC(=O)N(CCc3ccccc3)C2)cc1 (stereo unspecified) | -8.33% | 
C=CCn1c(-c2ccccc2OCC)n[nH]c1=S | 24.5% | 
CCN(CC)S(=O)(=O)c1ccc(-c2cn3ccc(C)cc3n2)cc1 | 171% | 
CC(C)(C)C(=O)CSc1ccc(S(=O)(=O)N2CCCC2)cn1 | -9.44% | 
COc1cc(/C=N/NC(=O)c2ccccc2)ccc1OS(=O)(=O)c1ccccc1 |  | 10.4 µM (active)
O=C(c1ccc(Cn2cc([N+](=O)[O-])cn2)o1)N1CCCC1 | 11.5% | 
CC(C)(C)NC(=O)NC(=O)COC(=O)Cc1ccc(Cl)cc1Cl | 15% | 
COc1ccc(Cl)cc1NC(=O)c1oc(C)nc1C | 24% | 
COc1ccc(/C=C/C2=CC(C)(C)NC(=S)N2)c(OC)c1 |  | 10.4 µM (active)
CCOc1ccc(OCC(=O)Nc2c3c(nn2C(C)(C)C)CS(=O)(=O)C3)cc1 | 1.09% | 
Cn1ccc(NC(=O)Nc2ccc(Cl)cc2)n1 | 50.8% | 
CCCCCCC(O)(CCN1CCCCC1)c1ccccc1 (stereo unspecified) | 11.4% [at 0.00184 µM] | 
